A selection: hits, their analogues and other compounds. The true share with any hit is near 19%.
Lassa entry inh: qHTS for Inhibitors of binding or entry into cells for Lassa Virus. hit rate 1.2% among 300,000. Potency, µM (series often up to 37.9 µM), without a hit: at the top dose activity change, negative = inhibition, actives largely listed as inhibitors. Lassa virus pseudotype entry inhibition, cell reporter; calls by dose curve; tested in HEK293 cells; also: potency is read from the fitted curve at half-maximal effect; % is scaled to controls: 0 for no effect and ±100 for the full control effect; nearly all actives have a fitted effect of over 50% in size
Pf growth 48h: Primary qHTS for delayed death inhibitors of the malarial parasite plastid, 48 hour incubation; P. falciparum luciferase growth in erythrocytes, 48 h; Potency, µM (top dose mostly 28.7 µM), inactives show at the top dose activity change, negative = inhibition, hits mostly inhibitors; hit rate 5.9% among 310,000; AID 504832, 2011; also: potency is read from the fitted curve at half-maximal effect; % is scaled to controls: 0 for no effect and ±100 for the full control effect
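Here the parasites carry a stable luciferase gene and grow inside erythrocytes in Albumax-based RPMI medium with compound for one erythrocytic cycle. Activity is scored as loss of luminescent signal.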
MARV entry inh: qHTS for inhibitors of binding or entry into cells for Marburg Virus. AID 540276, 2011. Potency, µM (titrated, usually from 37.8 µM), without a hit: at the top dose activity change, negative = inhibition, hits mostly inhibitors. hit rate 1.8% among 300,000. Marburg virus pseudotyped entry inhibition, cell reporter; calls by dose curve; tested in HEK293 cells; also: potency is read from the fitted curve at half-maximal effect; % is scaled to controls: 0 for no effect and ±100 for the full control effect
Pf growth 96h: Primary qHTS for delayed death inhibitors of the malarial parasite plastid, 96 hour incubation | P. falciparum luciferase reporter growth, 96 h | Potency, µM (top dose mostly 28.7 µM), without a hit: at the top dose activity change, negative = inhibition, most hits filed as inhibitors | hit rate 6.9% among 320,000 | AID 504834, 2011; also: potency is read from the fitted curve at half-maximal effect; % is scaled to controls: 0 for no effect and ±100 for the full control effect
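P. falciparum expressing integrated firefly luciferase, in erythrocytes at 2% hematocrit, 0.05% parasitemia, incubated with compounds 96 h at 37 C, 5% CO2. Growth inhibition read as loss of luminescence; two-generation exposure targets delayed-death apicoplast inhibitors.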
Cycloheximide cs: Cycloheximide Counterscreen for Small Molecule Inhibitors of Shiga Toxin; cell reporter, cycloheximide protein synthesis inhibition counterscreen; max response, %; AID 2314, 2010; hit rate 12% among 300,000; in the data active = max response mostly above about 13%, no sharp cut-off; inactive = mostly below about 14%; also: read at 38.3 µM for the half of the compounds with a filed dose; 0% is about no effect
Shiga toxin inh: A qHTS for Small Molecule Inhibitors of Shiga Toxin; Vero cells, Shiga toxin protein synthesis inhibition reporter; inhibition, % at 38.7 µM; hit rate 9.2% among 290,000; AID 2315, 2010; in the data active = inhibition mostly above about 28%, no sharp cut-off; inactive = mostly below about 43%; also: 0% is about no effect
* hit, by the source's call; i = inactive; u = inconclusive; x = not tested or not shown; [ ] = dose if it differs, or a comment. Unless noted, calls follow the shape of the dose curve; as a rule, active = well fitted inhibition curve with a large enough effect; inconclusive = small, poorly fitted or top-dose-only effect, or another doubt; inactive = no such curve, though single readings can be large or run the other way.

SMILES	Lassa entry inh	Pf growth 48h	MARV entry inh	Pf growth 96h	Cycloheximide cs	Shiga toxin inh
CCC(=O)N1CCN(c2ccc(NC(=O)c3ccc(N4CCOCC4)c([N+](=O)[O-])c3)cc2)CC1	0%	u	11%	9%	-3	15
O=[N+]([O-])c1cc(-c2nnc(-c3ccccc3)o2)ccc1Oc1ccc(Cl)cc1	11%	93%	u	57%	32*	61*
COc1cccc(NC(=O)C2CC2)c1	x	21%	x	-2%	x	x
COc1ccc(-c2csc(NC(=O)c3ccc(S(C)(=O)=O)cc3)n2)cc1	22%[46.1 µM]	-2%	6%[46.1 µM]	47%	33*	72*
COc1ccc(CC(=O)N/N=C(\C)c2cccc(NC(=O)C3CC3)c2)cc1	-25%[46.1 µM]	-3%	-18%[46.1 µM]	u	1	-1
CCC(=O)NCC(c1cccs1)N1CCOCC1 (stereo not drawn)	-4%	2%	-16%	u	-4	-14
O=C(Nc1cccc2nsnc12)c1ccc(F)cc1	4%	36%	5%	x	30*	50*
OC[C@@H]1[C@@H](c2ccc(Cl)cc2)C(c2cccc(Cl)c2)=NN1c1ccccc1	x	x	x	x	-1	i
Clc1ccccc1-c1nnc(-c2cccnc2)o1	x	58%	x	61%	25*	58
CCNC(=O)COc1cccc2ccccc12	1%	x	0%	20%	-2	-16
CCOc1cc(C(=O)Nc2ccccc2N2CCOCC2)ccc1OCC(=O)N1CCOCC1	-2%	9%	1%	26%	x	x
COc1ccc(/C=C/C2=NC(=C\N(C)C)/C(=O)O2)cc1	5%	45%	u	-2%	43*	107*
Cc1ccc(/C=N/Nc2ccc(F)cc2F)s1	x	x	x	u	37*	91*
CC1CC(C)CN(c2ncc3c(n2)CC(c2ccccc2Cl)CC3=O)C1 (stereo not drawn)	10µM*	10µM*	u	15µM*	-1	-9
O=C(NNC1CC(=O)N(c2ccc(Cl)cc2)C1=O)c1ccccn1 (stereo not drawn)	x	-4%	x	-2%	-8	-10
COc1ccc(C(=O)Nc2ccc(NC(=O)c3cccc(F)c3)cn2)cc1	1%	u	-1%	u	-2	15
Clc1ccc(-c2csc(N/N=C/c3ccco3)n2)cc1	u	u	u	u	38*	79*
Cc1nc(C(=O)N/N=C/c2[nH]ncc2Br)cs1	2%[46.1 µM]	1.7µM*	u	1.5µM*	35*	45
COCCn1nnnc1C(c1cccs1)N1CCN2CCCC2C1 (stereo not drawn)	-9%	-1%	2%[46.1 µM]	63%	14*	54*
Cc1ccc(CNC(=O)c2ccc3nc(N4CCCCC4)sc3c2)cc1	-4%[46.1 µM]	x	u	x	x	x
Fc1ccc(-n2ncc3c(Nc4ccc5c(c4)OCCO5)ncnc32)cc1	10%[46.1 µM]	x	x	x	x	x
CCC(=O)Nc1sc(C(=O)OC)c(C)c1C(=O)OC	6%	6%	-1%	14%	-5	12
COc1ccc(Br)cc1/C=C/C(=O)Nc1c(C)cccc1C	-19%	u	u	25%	1	-11
COc1ccc(S(=O)(=O)NC2CC(C)(C)NC(C)(C)C2)cc1C(C)C	u	u	u	u	1	-3
COc1cc(/C=N/NC(=O)c2ccccn2)ccc1OC(=O)c1cccs1	5%	51%	u	u	37*	67*
COc1ccc(NC(=O)c2ccco2)cc1N	u	78%	u	8.3µM*	65*	66*
CCN(CC)c1ccc2c(c1)CCCN2	x	10µM*	x	10µM*	1	-2
COc1ccc(NC(=O)C/C(C)=N/NC(=O)c2ccccn2)c(OC)c1	-26%	10%	u	13µM*	38*	88*

Assay outcomes: PubChem BioAssay, National Center for Advancing Translational Sciences (NCATS)
